Screen size: about 360,000 compounds; about 780 (0.22%) were called active. Cut-off read from the data, not from the text of the source: active = inhibition above about 8.5% (passing the limit was not always enough); inconclusive = no clear call, values can overlap the other calls. The full list was thinned out, with actives kept by preference.

The subject of the assay is Mycobacterium tuberculosis FadD28 fatty-acid-AMP ligase. Kind of assay: inhibitors of FadD28 bisubstrate probe binding, primary screen, biochemical, fluorescence polarization, single point (AID 588549). To be noted: at 12.5 µM, hits give high values. (In general: Polarisation of emitted light reports the rotation of a fluorescent probe.)
As for `CCc1nc2c(OCCOc3ccccc3)cccn2c1N(C)C(=O)c1cccs1`, the inhibition (usually the drop in the measured response relative to a control, in per cent) is -4.76% (inactive).

On to `CSc1ccc(CN2CCC2(C)C(=O)Nc2ccc(C)c(O)c2)cc1` (stereo unspecified), for which the inhibition was -2.96% (inactive). Next, `CC(C)CCN1NC2(CCC(C)CC2)NC1=S` (stereo unspecified): -3.86% (inactive); `C/C(=N\Nc1cccc(C(=O)O)c1)c1ccc2c(c1)Nc1ccccc1S2`: 13.8% (active). Next, `O=C1Nc2cc(Cl)c(Cl)cc2N(O)N1c1cc(Cl)cc(Cl)c1`: -1.95% (inactive). `O=C(C1Cc2ccccc2CN1C(=O)c1ccco1)N1CCN(c2ccccc2)CC1` (stereo unspecified): the inhibition is -0.0045% (inactive).

Take `CCN(CC)S(=O)(=O)c1ccc(N2CC(C(=O)NCc3cccnc3)CC2=O)cc1` (stereo unspecified): the inhibition was -2.96% (inactive). Turning to `O=c1c(F)cn(C2CCCO2)c(=O)n1Cc1ccccc1Cl` (stereo unspecified), the inhibition was -2.45% (inactive). Next, `COc1cccc2c1C(=O)c1c(O)c3c(c(O)c1C2=O)CC(O)(C(C)=NNC(=O)c1ccc(Cl)c(Cl)c1)CC3OC1CC(N)C(O)C(C)O1` (stereo unspecified): 59.5% (active); `Cn1c(=O)cc(SCC(=O)N2CCCC2)c2cc(Cl)ccc21`: -4.85% (inactive). Under `COc1ccc(OC)c(C(=O)c2coc3ccc(O)c(CN4CCOCC4)c23)c1` stands -2.66% (inactive); under `COC(=O)c1cc(Oc2ccc(S(=O)(=O)N3CCOCC3)cc2[N+](=O)[O-])cc(C(=O)OC)c1`, 0.28% (inactive). Regarding `COCCN(CCOC)c1nc(N)c2c(N)nc3c(c2c1C#N)CC(=O)N3Cc1ccc(Cl)cc1`, the inhibition was 39.6% (active). Under `O=C(Nc1cc(=O)[nH]c2ncnn12)c1ccccc1Cl` stands 0.264% (inactive); under `COc1cccc(C2CC(c3cccs3)=NN2C(=O)CSC2=NCCS2)c1OC` (stereo unspecified), -1.77% (inactive); under `CSC1=NC2(C)CCCCC2C12C=CC(=O)C=C2` (stereo unspecified), -1.74% (inactive). Next, `O=C1c2ccccc2C2=Nc3ccccc3SC(c3ccccc3F)C12` (stereo unspecified): -4.89% (inactive); `Cc1ccc(NC(=O)C(c2ccccc2)N2CCN(C(=O)c3ccco3)CC2)cc1` (stereo unspecified): -0.809% (inactive).

For `Cc1ccc(S(=O)(=O)N(C)C)cc1NC(=O)COC(=O)c1c(C)noc1C`, the inhibition was -3.04% (inactive). Under `CC(Nc1ccccc1)c1cccnc1` (stereo unspecified) stands -4.94% (inactive).

For the molecule `Cc1ccc(C(c2sc3nc(C)nn3c2O)N2CCN(c3ccc(F)cc3)CC2)cc1` (stereo unspecified), the inhibition is -3.79% (inactive). Under `Cc1cccc(C)c1NC(=O)CS(=O)CC(=O)N1CCN(c2ccccc2)CC1` (stereo unspecified) stands 0.692% (inactive); under `COc1ccc(CCNC(=S)NC(=O)/C=C/c2ccc(C)cc2)cc1OC`, -0.381% (inactive); under `O=S(=O)(c1ccc(SCc2ccc(Br)cc2)nc1)N1CCOCC1`, -1.66% (inactive). Under `O=C(Cc1ccc([N+](=O)[O-])cc1)NCCS(=O)(=O)N1CCN(c2ccccc2)CC1` stands -0.717% (inactive); under `COc1cccc(OCC(O)CNC(=O)c2oc3c(C)c(C)ccc3c2C)c1` (stereo unspecified), -2.55% (inactive).

(Values after PubChem BioAssay AID588549 (Broad Institute, 2011).)
